# From PubChem
# Rows were chosen to be rich in hits. Some 3.8% of all compounds tested hit in one or more screens of this group.
# Jurkat NFkB inh: lowers PMA/ionomycin-induced NF-kB signal in Jurkat cells | PMA/ionomycin-induced NF-kB luciferase reporter, luminescence | inhibition, % at 4 µM | 330,000 tested, 0.53% active | AID 435003; in the data active = inhibition above about 50%
# 697 NFkB inh: lowers PMA/ionomycin-induced NF-kB signal in 697 B cells; 697 B-cell NF-kB luciferase reporter, 16 h; inhibition, % at 4 µM; 330,000 tested, 0.33% active; AID 435022; in the data active = inhibition above about 35%
# Mdm2-MdmX inh: inhibitors of human Mdm2/MdmX interaction; O15151+Q00987; SaOS-2 split-luciferase Mdm2/MdmX complementation, luminescence; inhibition, % at 8 µM; 330,000 tested, 3% active; AID 485346;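 active = inhibition of at least 50% at 8 µM in the primary screen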
# Target sequence (O15151 whole entry, looked up): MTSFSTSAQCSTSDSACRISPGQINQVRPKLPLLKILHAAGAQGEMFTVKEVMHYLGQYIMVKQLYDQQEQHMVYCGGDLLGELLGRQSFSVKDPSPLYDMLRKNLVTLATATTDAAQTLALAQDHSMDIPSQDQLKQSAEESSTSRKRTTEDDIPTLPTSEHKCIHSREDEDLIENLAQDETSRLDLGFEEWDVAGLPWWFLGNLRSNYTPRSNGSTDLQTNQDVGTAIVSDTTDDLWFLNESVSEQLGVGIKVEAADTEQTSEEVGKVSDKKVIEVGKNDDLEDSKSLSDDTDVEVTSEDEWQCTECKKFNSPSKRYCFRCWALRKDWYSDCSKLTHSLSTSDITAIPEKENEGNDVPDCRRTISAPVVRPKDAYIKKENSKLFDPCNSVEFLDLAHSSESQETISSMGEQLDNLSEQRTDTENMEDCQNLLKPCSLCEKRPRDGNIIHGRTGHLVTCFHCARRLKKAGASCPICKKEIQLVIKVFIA
# Target sequence (Q00987 whole entry, looked up): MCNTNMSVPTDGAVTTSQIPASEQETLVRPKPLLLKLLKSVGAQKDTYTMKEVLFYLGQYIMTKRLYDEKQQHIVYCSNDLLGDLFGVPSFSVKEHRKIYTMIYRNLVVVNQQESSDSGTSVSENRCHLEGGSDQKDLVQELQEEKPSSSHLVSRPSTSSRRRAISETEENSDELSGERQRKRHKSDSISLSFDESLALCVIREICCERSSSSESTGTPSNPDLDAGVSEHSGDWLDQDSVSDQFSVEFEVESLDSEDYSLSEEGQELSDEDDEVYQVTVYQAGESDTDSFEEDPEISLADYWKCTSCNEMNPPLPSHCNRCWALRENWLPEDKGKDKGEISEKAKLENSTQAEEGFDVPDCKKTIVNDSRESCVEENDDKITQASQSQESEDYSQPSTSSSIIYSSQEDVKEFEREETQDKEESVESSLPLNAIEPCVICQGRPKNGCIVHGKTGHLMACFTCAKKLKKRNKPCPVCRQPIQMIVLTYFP
# Shn3 3UTR inh: reduces Shn3 3'UTR luciferase signal in osteoblasts; 360,000 tested, 0.52% active; inhibition, % at 12.5 µM; AID 588674; Clone20 osteoblast Shn3 3'UTR firefly luciferase, 24 h;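 active = mean inhibition of at least 75% with every replicate also reaching 75%; inconclusive = mean inhibition at least 75% but some replicate below; inactive = mean inhibition below 75%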
# Gli-Sufu antag: Gli-Sufu pathway antagonism; Sufu-KO-LIGHT fibroblasts, Gli luciferase reporter luminescence; inhibition, % at 5 µM; 340,000 tested, 0.74% active;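 active = inhibition above about 55%, limit read from the data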
# Jurkat NFkB conf: lowers PMA/ionomycin-induced NF-kB signal in Jurkat cells; shares compounds with Jurkat NFkB inh; Jurkat NF-kB luciferase, 16 h; inhibition, % at 4 µM; 2,700 tested, 27% active; AID 435020;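 active = inhibition reaching about 45% at 4 µM in either replicate, limit read from the data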
# 697 NFkB conf: lowers PMA/ionomycin-induced NF-kB signal in 697 B cells; shares compounds with 697 NFkB inh; 697 B-cell NF-kB luciferase, 16 h; inhibition, % at 4 µM; 2,000 tested, 35% active; in the data active = inhibition mostly above about 28%, no sharp cut-off; inactive = mostly below about 22%
# Mdm2-MdmX conf: confirmation of human Mdm2/MdmX interaction inhibitors; inhibition, % at 8 µM; 10,000 tested, 55% active; shares compounds with Mdm2-MdmX inh; Mdm2-MdmX binding, luminescent assay; in the data active = inhibition above about 40%
# FLuc counter: full-length luciferase inhibition in Mdm2/MdmX counter-screen | shares compounds with Mdm2-MdmX inh | SaOS-2 full-length luciferase counterscreen, luminescence | inhibition, % at 8 µM | 6,200 tested, 77% active | AID 504607;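 active = mean inhibition at 8 µM reaching about 37%, which flags the compound as non-specific, limit read from the data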;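 also: p53-null SaOS-2 cells with luciferase driven by a doxycycline-inducible promoter; compound on cells about two nights before reading with doxycycline added after day one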
# Numbers stand for hits; . = inactive; ? = inconclusive; / = no result given.
SMILES,Jurkat NFkB inh,697 NFkB inh,Mdm2-MdmX inh,Shn3 3UTR inh,Gli-Sufu antag,Jurkat NFkB conf,Mdm2-MdmX conf,FLuc counter,others
COc1ccc(-n2nnnc2-c2cccc(OC)c2)cc1,.,.,56,/,.,.,54,66,
Cc1ccc(C2=NN(C(=O)CSc3nccn3C)C(c3ccco3)C2)cc1 (centres undefined),63,.,65,.,.,.,57,68,
CCOC(=O)c1c2c(n(C)c1C)C(=O)C(=O)c1ccc(Br)cc1-2,52,.,95,94,.,.,98,48,
COc1cc(C(=O)NCCOc2ccc(Cl)cc2)ccc1OCc1c(C)noc1C,.,.,.,.,.,/,/,/,
CCN(CC)CCNc1ncnc2c1[nH]c1ccc(OC)cc12,.,.,.,/,/,/,/,/,
O=C(CSc1nnc(-c2ccccc2)o1)NC1CCCC1,.,.,.,.,.,/,/,/,
CC1(OC(=O)CCc2ccccc2)C(=O)C=C2C=C(c3ccc(C#N)cc3)N(CCc3c[nH]c4ccccc34)C=C2C1=O (centres undefined),.,.,.,.,.,/,/,/,
O=C(Nc1ccc(NC(=O)c2ccco2)nc1)c1ccco1,.,.,.,.,.,/,/,/,
COCCN1C(=O)CCC1(C)C(=O)NC(C)(C)C (centres undefined),/,/,/,.,/,/,/,/,
CCCN(CCC)C(=O)CSc1nc2n[nH]c(C)c2c(=N)n1-c1ccc(OCC)cc1,.,.,.,/,.,/,/,/,
Cc1cc(NC(=O)c2cc3cccc([N+](=O)[O-])c3[nH]2)ccc1F,.,.,.,.,.,.,/,/,
Cc1ccc(NC(=O)CN(C)C(=O)CSc2nccn2C)cc1,.,.,.,.,.,/,/,/,
CCN1C=CC(=C2C(=O)c3ccccc3C2=O)C=C1,54,.,72,?,59,45,78,37,
COC(=O)Nc1ccc(S(=O)(=O)N2c3ccccc3CCC2C)cc1 (centres undefined),53,.,58,.,.,.,63,60,
CCO[C@H]1OC(C(=O)NCc2nc3ccccc3[nH]2)=C[C@@H](C2CC2)[C@@H]1CCCO,61,.,53,.,.,.,73,69,
O=C(CSc1nncs1)Nc1ccc(N2CCCCC2)cc1,.,.,.,.,.,/,/,/,
CN(C)c1ccc(-c2nnc(-c3cccs3)o2)cc1,.,.,.,.,.,.,/,/,
CC[n+]1ccccc1/C=C1\Sc2ccc(C)cc2N1C,69,.,66,.,/,.,65,42,
Cc1ccccc1NS(=O)(=O)c1ccc(S(=O)(=O)N2CCCC2)cc1,/,/,/,.,/,/,/,/,
CCSc1ncc(/C=N/Nc2ccccc2)n1C,.,.,.,.,.,/,/,/,
C(=N\Nc1nc2ccccc2s1)/c1ccccn1,84,.,94,/,75,73,95,48,
CC1(C(=O)Nc2ccc(F)cc2F)CCN1C(=O)CCC1CCCC1 (centres undefined),/,/,/,.,/,/,/,/,
CC1=Nc2cc(C(=O)NCC3CCCO3)ccc2Sc2ccc(Br)cc21 (centres undefined),52,.,56,/,.,.,60,61,
Cc1cc(Cl)ccc1NC(=O)COC(=O)c1c(C)noc1C,.,.,.,.,.,/,/,/,
COc1ccc(-c2c(-c3cc(OC)c(OC)c(OC)c3)noc2C)cn1,66,.,54,.,.,.,55,74,
SMILES,Jurkat NFkB inh,697 NFkB inh,Mdm2-MdmX inh,Shn3 3UTR inh,Gli-Sufu antag,Jurkat NFkB conf,Mdm2-MdmX conf,FLuc counter,others
CN(C)CCN1CCN(C2CN(C3CCCC3)S(=O)(=O)C2)CC1 (centres undefined),/,/,/,.,/,/,/,/,
CC(=O)C(Sc1ncnc2sc3c(c12)CCCC3)C(C)=O,.,.,.,.,.,/,/,/,
Cc1ccsc1/C=N/NC(=O)c1cc(-c2ccncc2)nc2ccccc12,58,.,58,.,.,56,60,58,
COc1ccccc1CNC(=O)C(NC(=O)c1ccccc1C)C(C)C (centres undefined),.,.,.,.,.,/,/,/,
CCCC(=O)Nc1ccc(-c2nc3cc(C)ccc3o2)cc1,.,.,.,.,.,.,/,/,697 NFkB conf=.
O=Cc1cn(-c2ccccc2)nc1-c1cccc([N+](=O)[O-])c1,/,/,/,.,/,/,/,/,
COc1cccc(/C=N/Nc2ncnc3scc(-c4ccccc4)c23)c1O,73,.,82,85,88,57,80,.,
CCCCCN=C(N)N/N=C/c1c[nH]c2ccc(OC)cc12,100,.,99,.,.,.,98,.,
Cn1c(SCC(=O)Nc2cccnc2)nnc1-c1ccccc1F,.,.,.,.,.,/,/,/,
COc1ccc2nc3oc(C(=O)NC4CCN(Cc5ccccc5)CC4)cc3cc2c1,63,.,98,.,.,.,91,.,
Cc1ccc(CCC(=O)Nc2ncc(Cc3cccc(Cl)c3Cl)s2)o1,72,.,69,.,.,.,66,76,
O=C(c1ccccc1-c1ccccc1)N1CCN(c2ccccn2)CC1,69,.,59,.,.,.,58,50,
Cc1ccc(N(C)S(=O)(=O)c2ccc(-c3cc(C)no3)s2)cc1,51,.,54,.,.,.,55,59,
COc1cc(SC)ccc1C(=O)Nc1ccc2ncccc2c1,.,.,.,.,.,.,/,/,697 NFkB conf=.
COc1ccc(N2CCc3c(C)nc4c(OC)cccc4c32)cc1,64,.,58,.,.,.,57,55,
Cc1ccc(C)c(Nc2nc(-c3ccncc3)nc3ccccc23)c1,.,.,.,.,.,/,/,/,
O=C(NNC(=O)c1ccco1)c1csc(N2CCOCC2)n1,.,.,.,.,.,/,/,/,
COc1ccc(-n2nc(C(=O)NCC(=O)Nc3cc(OC)c(OC)c(OC)c3)c3ccccc3c2=O)cc1OC,57,.,70,.,.,.,67,68,
Cc1cccc(/C(N)=N/OC(=O)c2ccc3c(c2)OCO3)c1,.,.,.,.,.,/,/,/,697 NFkB conf=.
CN1c2ccccc2C(C)(C)C12C=Cc1cc(O)ccc1O2 (centres undefined),.,.,.,.,.,/,/,/,
Cc1sc2ncnc(N3CCN(CCOc4ccc(Cl)cc4)CC3)c2c1C,57.0,55.6,.,84.8,74.0,.,/,/,697 NFkB conf=35.2
COc1cccc(CNC(=O)[C@@H](C)N2C(=O)N3CCc4c([nH]c5ccc(OC)cc45)C3(C)C2=O)c1 (some centres undefined),.,.,.,.,.,/,/,/,
